{"source": "PubChem BioAssay"}
{"system": "XIP peptide (Xip251-270)", "assay": "small-molecule binders of XIP peptide, primary screen, biochemical, small-molecule microarray, fluorescence 635/667 nm, 0.5 µg/mL protein (AID 1183)", "conditions": "small-molecule microarray binding, fluorescence 635 nm; higher = more signal"}
{"molecule": "Cc1ccc(S[C@]2(C(=O)O)CC(=O)N(Cc3ccccc3)[C@@H]2c2ccc(CO)cc2I)cc1", "composite z-score": 0.564}
{"molecule": "COC(=O)[C@@H]1CCCN1C(=O)[C@@H](C)CO", "composite z-score": 0.0063}
{"molecule": "CN1C(=O)C2C=CC(C(O)c3ccc(Br)cc3)N(N(c3ccccc3)c3ccccc3)C2C1=O", "note": "(stereo not given)", "composite z-score": 0.266}
{"molecule": "C[C@H](c1ccccc1)N1C(=O)[C@H]2[C@H]3[C@H](O)[C@H](O)CC(=O)[C@@H]3CC[C@H]2C1=O", "composite z-score": 0.771}
{"molecule": "CC(=O)OC[C@H]1O[C@@H](ON=C(C)CCN2CCc3nc(-c4ccccc4)c(-c4ccccc4)cc3C2)[C@H](OC(C)=O)[C@@H](OC(C)=O)[C@@H]1OC(C)=O", "composite z-score": 0.71}
{"molecule": "CCc1cc2c(nc1CC)CCN(CCC(C)=NOC(C)CN1CCCc3nc(C)c(C)cc31)C2", "note": "(stereo not given)", "composite z-score": 0.561}
{"molecule": "COC(=O)CC=C[C@@H](C)[C@@H](C=NO[C@H](C)c1cn([C@@H]2COC[C@H]2O)nn1)OC", "composite z-score": 0.446}
{"molecule": "CO[C@H]1COC(=O)CC=C[C@H](C)[C@@H](NS(=O)(=O)c2ccc(C)cc2)COC(=O)CC=C[C@@H]1C", "composite z-score": 0.0878}
{"molecule": "COc1ccc(O[C@H]2C=C[C@@H](c3ccccc3)O[C@@H]2COC(=O)CCC(C)=NO[C@H](C)c2cn([C@@H]3COC[C@H]3O)nn2)cc1", "composite z-score": 0.596}
{"molecule": "CO[C@H]1COC(=O)[C@@H]2CCCN2C(=O)CC=C[C@@H](C)[C@H](OC)COC(=O)CC=C[C@@H]1C", "composite z-score": 0.298}
{"molecule": "C#CCCCON=C1C[C@@H](O)[C@@H](O)[C@@H]2[C@@H]3C(=O)N(Cc4ccccc4)C(=O)[C@@H]3CC[C@H]12", "composite z-score": -0.102}
{"molecule": "COC(=O)CC=C[C@@H](C)[C@H](OC)c1ccccc1Br", "composite z-score": -0.412}
{"molecule": "C[C@@H](c1ccccc1)N1C(=O)[C@H]2[C@H]3[C@H](O)[C@H](O)CC(=NOC[C@@H](O)COCc4ccco4)[C@@H]3CC[C@H]2C1=O", "composite z-score": -0.287}
{"molecule": "O=C1[C@H]2[C@H]3[C@H](O)[C@H](O)CC(=NOC[C@@H](O)COCc4ccco4)[C@H]3CC[C@H]2C(=O)N1C1CCCCC1", "composite z-score": -0.37}
{"molecule": "CC[C@@H](c1ccccc1)n1c(=O)n2n(c1=O)[C@H]1[C@H](O)[C@@H]3O[C@@H]3C(=NOCC=C(C)CCC=C(C)C)[C@H]1CC2", "composite z-score": 0.4}
{"molecule": "C[C@H]1Cc2c(-c3ccccc3)nc3c(c2CO1)CN(CCOc1ccccc1)CC3", "composite z-score": 0.771}
{"molecule": "CCOC(=O)C1=CC[C@H]2C(=O)N(CC)C(=O)[C@@H]12", "composite z-score": 0.343}
{"molecule": "COC(=O)[C@@]1(Cc2ccccc2)[C@H]2c3cc(C(=O)N4CCCC4)n(Cc4ccccn4)c3C[C@H]2CN1C(=O)c1ccccc1", "composite z-score": 0.91}
{"molecule": "CC(=O)OC[C@H]1O[C@H](CCON=C(C)CCN2CCc3nc(-c4ccccc4)c(-c4ccccc4)cc3C2)C=C[C@@H]1OC(C)=O", "composite z-score": -0.0332}
{"molecule": "COC(=O)C1=C(C)[C@@H](O)[C@@H](C)[C@H](c2c(OC)c(OC)c(C)c(OC)c2OC)O1", "composite z-score": 0.562}
{"molecule": "CC(=O)O[C@H]1C2=C(C(=O)[C@@H]3O[C@@H]31)[C@H]1C(C)O[C@@H]2[C@@]23C(=O)[C@@H]4O[C@@H]4[C@@H](O)C2=CO[C@H](C)[C@@H]13", "note": "(stereo not given in full)", "composite z-score": -0.697}
{"molecule": "CC(=O)OC[C@H]1O[C@H](C#CCCCc2ccccc2)C=C[C@@H]1OC(C)=O", "composite z-score": 0.505}
{"molecule": "C[C@@H](c1ccccc1)N1C(=O)[C@H]2[C@H]3[C@H](O)C=CC(=O)[C@@H]3CC[C@H]2C1=O", "composite z-score": 0.014}
{"molecule": "CC(CCN1CCc2nc(-c3ccccc3)c(-c3ccccc3)cc2C1)=NOC[C@@H](C)[C@H](OCc1ccccc1)C(C)C", "composite z-score": -0.445}
{"molecule": "CO[C@@H]1COC(=O)CC=C[C@@H](C)COC(=O)[C@H](COCc2ccccc2)NC(=O)CC=C[C@H]1C", "composite z-score": -0.453}
{"molecule": "CCN1C(=O)[C@H]2[C@H]3[C@H](O)[C@H](O)CC(=NOCc4ccccc4)[C@@H]3CC[C@H]2C1=O", "composite z-score": 0.465}
{"molecule": "COC(=O)[C@@H]1CC[C@H](C)[C@@H](c2ccc(C)cc2)N1C(=O)c1ccc(C=NOC[C@@H](O)COCc2ccco2)cc1", "composite z-score": -1.03}
{"molecule": "COc1ccc(O[C@@H]2[C@H](O)CO[C@H]2C=CC#Cc2ccccc2)cc1", "composite z-score": 0.799}
{"molecule": "CC[C@@H](c1ccccc1)n1c(=O)n2n(c1=O)[C@H]1[C@H](O)[C@@H]3O[C@@H]3C(=NOCC(C)C)[C@H]1CC2", "composite z-score": 0.68}
{"molecule": "COC(=O)[C@H](C)NC(=O)CCC1CC(OC(=O)NCc2cccc3ccccc23)CC2(CCCC(COC(=O)NCCc3ccc(Cl)cc3)O2)O1", "note": "(stereo not given in full)", "composite z-score": 0.204}
{"molecule": "CCCCCCc1nc(CCCc2cc3c(c(CCCCCC)n2)[Si](C(C)C)(C(C)C)O[C@H]3c2ccccc2)cc2c1[Si](C(C)C)(C(C)C)O[C@H]2c1ccccc1", "composite z-score": -0.307}
{"molecule": "CC(=O)OC[C@H]1O[C@@H](ON=C[C@@H](C)[C@H](OCc2ccccc2)C(C)C)[C@H](OC(C)=O)[C@@H](OC(C)=O)[C@@H]1OC(C)=O", "composite z-score": 0.0517}
{"molecule": "CC(C)CON=C1C[C@@H](O)[C@@H](O)[C@@H]2[C@@H]3C(=O)N([C@@H](C)c4ccccc4)C(=O)[C@@H]3CC[C@H]12", "composite z-score": 0.402}
{"molecule": "C#CCCCON=C1C[C@@H](O)[C@@H](O)[C@@H]2[C@@H]3C(=O)N(CCC(=O)OCC)C(=O)[C@@H]3CC[C@@H]12", "composite z-score": 0.365}
{"molecule": "O=C1CCCC=C1C(O)CCOCc1ccccc1", "note": "(stereo not given)", "composite z-score": 0.0941}
